Laboratory results taken from PubChem BioAssay (EPA / NIEHS).
Active and inactive are the calls of the source. The calls were made as follows: active = hit-call score of the fitted dose curve at least 0.9, where 1 is the maximum; inactive = score below 0.9.

What follows are compounds tested on Glutathione S-Transferase (GSTA2), GSTA2 (gene 2939) (assay: LTEA_HepaRG_GSTA2: Life Technologies and Expression Analysis (LTEA) Assay for Glutathione S-Transferase (GSTA2) using HepaRG (AID 2283497)). Settings: mRNA level, 48 h; actives raise or lower the signal.
Experimental: LTEA_HepaRG is a cell based, multiplexed-readout assay that uses HepaRG, a human liver cell line, with measurements taken at 48 hours after chemical dosing on a 96-well plate.LTEA_HepaRG_GSTA2 is one of 102 assay component(s) measured in the LTEA HepaRG cell culture assay. It is a marker of Oxidative Stress.Data from the assay component LTEA_HepaRG_GSTA2 was analyzed into 1 endpoint. This assay endpoint, LTEA_HepaRG_GSTA2, was analyzed with bidirectional fitting relative to DMSO as the negative control and baseline of activity. Using a type of inducible reporter, measures of mRNA induction for gain or loss-of-signal activity can be used to understand regulation of transcription factor activity. To generalize the intended target to other relatable targets, this assay endpoint is annotated to the transferase intended target family, where the subfamily is alkyl and aryl transferase.
A total of 1060 chemcials from the ToxCast library were tested in eight-point concentration-response experiments. Cell culture and cytotoxicity assays were conducted at Thermo Fisher Scientific's Custom Services facility (Madison, WI). A single lot of human HepaRG cells (Thermo Fisher Scientific, Frederick, MD) was used for the cell culture experiments. 96-well format collagen type I coated plates of human HepaRG cells were prepared using established methods. Briefly, cryopreserved HepaRG cells were thawed, plated at a density of approximately 100,000 cells/well in HepaRG Thaw, Plate, and General Purpose media (HPRG770, Thermo Fisher Scientific), and incubated for 48 hours. 0.5% DMSO was selected as vehicle control to balance the requisite need of DMSO in HepaRG cultures to maintain differentiation (for example, baseline metabolism, proportions of hepatocytes vs. cholangiocytes), while enabling further hepatic receptor pathway activation (for example, PXR and CAR) in response to chemical exposure. 48 hours after plating, the culture medium was replaced with HepaRG Serum-Free Incudtion Media. Cells were exposed to each test chemical in duplicate and maintained in CO2 incubators for another 48 hours. Chemical plates were thawed to room temperature and 200x concentrations of treatment groups were prepared. 8-point conentration-reponse curves were made with the highest exposure at 100 uM, followed by half-log dilutions, all in 0.5% DMSO. Each test plate contained variouse controls, induction positive controls (1mM phenobarbital), cytotoxicity positive controls ([…] aflatoxin B1), vehicle controls (0.5% DMSO), and total lysis controls (0.5% DMSO). Cell morphology images were taken using an Essen IncuCyte FLR automated microscope, with six 96-well plates imaged in about 24 minutes. Images were captured and exported and JPEG files. Spent culture media was transfered to black-well plates for the LDH assay, and remaining media was sorted at -80 C for later use. Cells were treated with RLT buffer and frozen until shipped for gene expression analysis. Total RNA was isolated from the cell suspension in 75 uL of Buffer RLT (Qiagen, Germantown, MD 20874) by Quintiles/Expression Analysis (Durham, NC) using a custom isolation procedure. Total RNA from each plate well was transferred to a preamplification plate. Fluidigm's 96.96 Dynamic ArrayTM (Fluidigm, Amsterdam, the Netherlands) technology was used for gene expression analyses by quantitative reverse transcription polymerase chain reaction (qRT-PCR, performed by Quintiles/Expression Analysis, Durham, NC)89. Standard TaqManTM Assays (Applied Biosystems/ThermoFisher Scientific, Foster City, CA) were used to assess the expression of 93 genes selected based on their selectivity and sensitivity to important hepatic receptors known to be modulated by environmental chemicals; importance in human hepatocyte functionality; and hepatotoxicity. […]

Question: Which outcome does the source give for `CC=Cc1ccc(O)c(OC)c1` here?
Answer: Its outcome is “inactive”.

Question: With `C1CCC(SSC2CCCCC2)CC1` as the compound, how does the outcome read?
Answer: The outcome was “inactive”.

Question: How did the outcome turn out when `Cc1ccc(N(C)C)cc1` was run?
Answer: The outcome was “inactive”.

Question: For `CCCCOC(=O)CCCCCCCCC(=O)OCCCC`, which outcome is on record?
Answer: Its outcome is “inactive”.

Question: For `C[C@]12C=CC(=O)C=C1CC[C@@H]1[C@@H]2C(=O)C[C@@]2(C)[C@H]1CC[C@]2(O)C(=O)CO`, which outcome is on record?
Answer: Its outcome is “inactive”.

Question: Which outcome does the source give for `FC(F)(F)C(F)(F)C(F)(F)C(F)(F)C(F)(F)C(F)(F)CCI` here?
Answer: The outcome was “inactive”.

Question: For `NS(=O)(=O)c1cc2c(cc1Cl)NCNS2(=O)=O`, which outcome is on record?
Answer: The outcome was “inactive”.

Question: How did the outcome turn out when `c1cc(-c2ccncc2)ccn1` was run?
Answer: The outcome was “inactive”.

Question: How did the AC50 turn out when `Cc1cc(NC(=O)C(=O)O)cc(C)c1Oc1ccc(O)c2c1CCC2` was run?
Answer: Its AC50 is 75.6 µM (active).

Question: For `CCOC(=O)CCC(=O)OCC`, which outcome is on record?
Answer: The outcome was “inactive”.

Question: How did the outcome turn out when `CCCCCCCCCCCCCO` was run?
Answer: The outcome was “inactive”.

Question: With `CCCCCCCC=O` as the compound, how does the outcome read?
Answer: The outcome was “inactive”.

Question: With `COc1ccc2c(c1)c(CC(=O)O)c(C)n2C(=O)c1ccc(Cl)cc1` as the compound, how does the outcome read?
Answer: The outcome was “inactive”.

Question: Which outcome does the source give for `CC(=O)Oc1ccccc1C(=O)O` here?
Answer: The outcome was “inactive”.

Question: How did the outcome turn out when `CNC(=O)[C@H]1O[C@@H](n2cnc3c(NCc4cc(Cl)ccc4OCc4cc(C)no4)ncnc32)[C@H](O)[C@@H]1N` was run?
Answer: Its outcome is “inactive”.

Question: `CCCCN(CCCC)CCCC` was tested. Which outcome did it give?
Answer: Its outcome is “inactive”.

Question: Which outcome does the source give for `CCOc1ccc2c(c1)C(C)=CC(C)(C)N2` here?
Answer: Its outcome is “inactive”.

Question: How did the outcome turn out when `Cc1cccc([N+](=O)[O-])c1C` was run?
Answer: Its outcome is “inactive”.

Question: `COc1ccc(S(=O)(=O)N2C(=O)[C@@](c3ccccc3OC)(N3C[C@H](O)C[C@H]3C(=O)N(C)C)c3cc(Cl)ccc32)c(OC)c1` was tested. Which AC50 did it give?
Answer: The AC50 was 25 µM (active).

Question: Which outcome does the source give for `CCCCc1ccc2c(n1)[C@@H](c1ccc(OC)cc1C[C@H](C)C(=O)O)[C@H](C(=O)O)[C@H]2c1ccc2c(c1)OCO2` here?
Answer: Its outcome is “inactive”.

Question: `Cc1ccccc1Cl` was tested. Which outcome did it give?
Answer: The outcome was “inactive”.

Question: With `CCCCC(CC)COC(=O)CC(C(=O)OCC(CC)CCCC)S(=O)(=O)O` (stereo not given) as the compound, how does the AC50 read?
Answer: Its AC50 is 82.2 µM (active).

Question: For `O=c1c(O)c(-c2ccc(O)c(O)c2)oc2cc(O)cc(O)c12`, which outcome is on record?
Answer: Its outcome is “inactive”.

Question: How did the AC50 turn out when `CNCc1cc(F)ccc1Oc1ccc(Cl)c(Cl)c1` was run?
Answer: The AC50 was 92.7 µM (active).

Question: Which outcome does the source give for `CC(C)c1ccc(C(=O)N=C(N)N)cc1S(C)(=O)=O` here?
Answer: Its outcome is “inactive”.

Question: For `CN1CCN(Cc2cc(-c3ccc4[nH]c(=O)oc4c3)co2)[C@@H](c2ccc(F)cc2)C1`, which AC50 is on record?
Answer: Its AC50 is 12.2 µM (active).

Question: `Cc1cc(=O)[nH]c(=S)[nH]1` was tested. Which outcome did it give?
Answer: The outcome was “inactive”.

Question: How did the outcome turn out when `Cc1nc(-c2ccc3c(c2)CCN(CCC2CCC(NC(=O)/C=C/c4ccc(F)cc4)CC2)CC3)no1` (stereo not given) was run?
Answer: Its outcome is “inactive”.

Question: `O=C(O)CCCCC(=O)O` was tested. Which outcome did it give?
Answer: The outcome was “inactive”.

Question: For `Cc1c(C(=O)O)c(O)cc2c1C(=O)c1c(O)c([C@@H]3O[C@H](CO)[C@@H](O)[C@H](O)[C@H]3O)c(O)c(O)c1C2=O`, which outcome is on record?
Answer: The outcome was “inactive”.

Question: `Cc1nc(C)nc(N2C[C@@H](C)N(c3ccnc([C@@H](C)O)n3)[C@@H](C)C2)n1` was tested. Which AC50 did it give?
Answer: The AC50 was 25 µM (active).

Question: How did the outcome turn out when `Cc1ccc(C)c(C)c1` was run?
Answer: The outcome was “inactive”.

Question: For `Cc1ccc2ncccc2c1`, which outcome is on record?
Answer: Its outcome is “inactive”.

Question: With `COc1cc(S(=O)(=O)O)c(C)cc1N=Nc1c(O)ccc2cc(S(=O)(=O)O)ccc12` as the compound, how does the outcome read?
Answer: The outcome was “inactive”.

Question: `Cc1oc(-c2ccccc2)nc1CCOc1cccc2c1ccn2CCC(=O)O` was tested. Which AC50 did it give?
Answer: Its AC50 is 81.5 µM (active).

Question: For `CC1(C)NC(=O)NC1=O`, which outcome is on record?
Answer: The outcome was “inactive”.

Question: For `NCCO`, which outcome is on record?
Answer: Its outcome is “inactive”.

Question: How did the AC50 turn out when `CC1=C(/C=C/C(C)=C/C=C/C(C)=C/CO)C(C)(C)CCC1` was run?
Answer: Its AC50 is 52.2 µM (active).

Question: How did the AC50 turn out when `Nc1ccccc1N` was run?
Answer: The AC50 was 74.9 µM (active).

Question: Which outcome does the source give for `COc1cc(C=O)ccc1O` here?
Answer: Its outcome is “inactive”.
